These results are taken from PubChem BioAssay (EPA / NIEHS).

Active and inactive are the calls of the source. How the source made its calls: active means hit-call score of the fitted dose curve at least 0.9, where 1 is the maximum; inactive means score below 0.9.

This experiment is described as follows: CCTE_Shafer_MEA_dev_per_network_spike_spike_percent: CCTE's Neural Network Formation Assay for Percent of Spikes in a Network Spike, Shafer Lab (AID 2284054). In short, it runs like this:
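Read-out: percent of spikes falling in a 0.05 s window at network-spike peak, from spontaneous MEA recordings on days 5, 7, 9 and 12; trapezoidal AUC; loss of signal versus DMSO. Rat cortical cultures, compound present throughout.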
`O=S(=O)(O)CCC(F)(F)C(F)(F)C(F)(F)C(F)(F)C(F)(F)C(F)(F)C(F)(F)C(F)(F)F`: the call was inactive.

In the case of `NC(=O)C(F)(F)C(F)(F)C(F)(F)F`, the compound was classed as inactive.

As for `O=S(=O)(O)CCC(F)(F)C(F)(F)C(F)(F)C(F)(F)F`, the call was inactive.

Consider `CNS(=O)(=O)C(F)(F)C(F)(F)C(F)(F)C(F)(F)C(F)(F)C(F)(F)C(F)(F)C(F)(F)F`, for which the compound was called inactive.

A word on the AC50: it is the concentration giving half of the maximal activity seen. As to `C=CC(=O)OCC(F)(F)C(F)(F)C(F)(F)COC(=O)C=C`, the AC50 is 4.56 µM (active).

For `OC(O)C(F)(F)C(F)(F)F`, the call was inactive.

On to `OCC(F)(F)C(F)(F)C(F)(F)C(F)(F)C(F)(F)C(F)(F)C(F)(F)C(F)(F)CO`, for which the compound was called inactive.

Take `NC(=O)C(F)(F)C(F)(F)C(F)(F)C(F)(F)C(N)=O`: the compound was classed as inactive.

Turning to `CCN(CCO)S(=O)(=O)C(F)(F)C(F)(F)C(F)(F)C(F)(F)C(F)(F)C(F)(F)C(F)(F)C(F)(F)F`, the call was inactive.

As for `C=CC(=O)OCCC(F)(F)C(F)(F)C(F)(F)C(F)(F)F`, the AC50 was 8.58 µM (active).

Take `OCC(O)CC(F)(F)C(F)(F)C(F)(F)C(F)(F)F` (centres undefined): the result was inactive.

Consider `O=C(O)C(F)(F)C(F)(F)C(F)(F)OC(F)(F)F`, for which the call was inactive.

`OCC(F)(F)C(F)(F)C(F)(F)CO`: the compound was classed as inactive.

For `FC(F)(F)C(F)(F)C(F)(F)C(F)(F)C(F)(F)C(F)(F)C(F)(F)CCI`, the call was inactive.

As for `NC(=O)C(F)(F)C(F)(F)C(F)(F)C(F)F`, the compound was called inactive.

Turning to `CO[Si](C)(CCC(F)(F)C(F)(F)C(F)(F)C(F)(F)C(F)(F)C(F)(F)F)OC`, the compound was called inactive.

Turning to `NC(O)(C(F)(F)F)C(F)(F)F`, the compound was called inactive.

As for `OCCCCC(F)(F)C(F)(F)C(F)(F)C(F)(F)F`, the result was inactive.

Consider `OCC(F)(F)C(F)(F)C(F)(F)C(F)(F)C(F)(F)C(F)(F)CO`, for which the compound was called inactive.
